# Source: PubChem (National Center for Advancing Translational Sciences (NCATS))
# Hits are enriched below; roughly 18% of the tested compounds scored in any of these assays.
# RORgamma inh – qHTS for inhibitors of ROR gamma transcriptional activity; Nuclear receptor ROR-gamma (Mus musculus), P51450; Drosophila S2 Gal4-RORgamma UAS-luciferase reporter, 20 h; Potency, µM (top dose mostly 53.6 µM), without a hit: at the highest dose activity change, negative = inhibition, usual class: inhibitors; actives 5.4% (n = 310,000); note: potency is the fitted concentration of half-maximal effect; nearly all actives have a fitted effect of over 60% in size
# Target sequence (P51450 whole entry, looked up, the tested form may be a part): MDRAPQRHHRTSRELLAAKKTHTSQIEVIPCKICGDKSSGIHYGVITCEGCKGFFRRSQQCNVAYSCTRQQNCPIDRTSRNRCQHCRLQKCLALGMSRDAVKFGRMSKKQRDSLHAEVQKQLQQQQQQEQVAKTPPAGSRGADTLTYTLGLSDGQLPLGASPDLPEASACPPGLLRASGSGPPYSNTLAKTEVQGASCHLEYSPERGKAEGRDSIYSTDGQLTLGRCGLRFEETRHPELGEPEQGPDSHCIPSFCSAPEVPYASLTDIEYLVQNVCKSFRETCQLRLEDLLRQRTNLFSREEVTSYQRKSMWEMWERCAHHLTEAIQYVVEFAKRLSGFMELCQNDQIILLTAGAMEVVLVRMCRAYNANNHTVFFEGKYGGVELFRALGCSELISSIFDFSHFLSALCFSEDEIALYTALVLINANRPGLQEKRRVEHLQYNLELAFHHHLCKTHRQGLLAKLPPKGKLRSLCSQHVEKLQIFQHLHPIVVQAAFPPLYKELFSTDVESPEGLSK
#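 Luminescence from a UAS-regulated Photinus luciferase reporter in stably transfected Drosophila Schneider cells is measured; decreased signal marks ROR gamma inhibition. Fusion expression is induced by 700 uM copper sulfate for 20 hr.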
# LDHA inh – qHTS assay for inhibitors of human lactate dehydrogenase; actives 0.15% (n = 480,000); purified LDHA, NADH/diaphorase-resazurin fluorescence; stronger effect = lower value; activity change, % (values are at about 110 or 230 µM); L-lactate dehydrogenase A chain (Homo sapiens), P00338; in the data active = activity change below about -30%; inconclusive = mostly about -25% to -30%;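 note: plate controls were DMSO wells for no effect and wells without enzyme for full effect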
#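 Resorufin fluorescence (ex540/em590), read at 0 and 20 min after diaphorase/resazurin addition, reports the NADH left after a 5 min room-temperature reaction of 2 nM human LDH5 with 0.06 mM NADH and 0.2 mM pyruvate.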
# DT40 TDP1 no CPT – qHTS for Inhibitors of human tyrosyl-DNA phosphodiesterase 1 (TDP1): qHTS in cells in absence of CPT; DT40 Tdp1-/- hTDP1 cells, no CPT, ATP luminescence, 48 h; Potency, µM (doses to about 46.2 µM), for inactives: top-dose activity change, negative = growth inhibition, most hits filed as inhibitors; actives 15% (n = 420,000); AID 686978, 2013; note: potency is the fitted concentration of half-maximal effect; nearly all actives have a fitted effect of over 55% in size
#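 Compound effects on proliferation are scored in DT40 Tdp1-/-;hTDP1 cells in the absence of CPT. ATP levels (CellTiter-Glo luminescence) are recorded after a ≥48 hr, 37 °C incubation.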
# Gal4-VP16 FLuc – VP16 counterscreen qHTS for inhibitors of ROR gamma transcriptional activity; Drosophila S2 Gal4-VP16 UAS-luciferase, luminescence, 20 h; Potency, µM (top dose mostly 53.6 µM), for inactives: at the top dose activity, negative = inhibition, hits mostly inhibitors; actives 3.5% (n = 310,000); AID 2546, 2010;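 note: Gal4-VP16 expression switched on by copper sulfate through the metallothionein promoter; potency is the fitted concentration of half-maximal effect; nearly all actives have a fitted effect of over 50% in size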
# TDP1 cell CPT – qHTS for Inhibitors of human tyrosyl-DNA phosphodiesterase 1 (TDP1): qHTS in cells in presence of CPT; chicken DT40 Tdp1-/-;hTDP1 cells + 20 nM CPT, ATP luminescence, 48 h; Potency, µM (doses to about 46.2 µM), inactives show at the highest dose activity change, negative = growth inhibition, hits mostly inhibitors; actives 12% (n = 420,000); AID 686979, 2013; note: potency is the fitted concentration of half-maximal effect; nearly all actives have a fitted effect of over 55% in size
#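 Chicken DT40 Tdp1-/- cells complemented with human TDP1, 400 cells/well, exposed to compounds plus 20 nM camptothecin for at least 48 h at 37 C; viability read as ATP content by CellTiter-Glo luminescence.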
# IL1B secr inh – qHTS for Inhibitors of Inflammasome Signaling: IL-1-beta AlphaLISA Primary Screen. THP-1 LPS/ATP IL-1B secretion, AlphaLISA, 16 h; stronger effect = lower value. activity change, % at 57.5 µM. actives 4.7% (n = 360,000). AID 743279, 2014; in the data active = activity change below about -50%; inconclusive = mostly about -30% to -49%
#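 Secreted IL-1B measured by AlphaLISA bead assay after 16 h compound exposure of THP-1 cells; compounds (final up to 57.5 uM) added 1 h before LPS (250 ng/mL) and ATP (1.25 mM) stimulation; lower signal means less secretion.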
# The depositor's hits bear a star; ? = inconclusive; nt = no result given; ! = a repeat was not active; [ ] = remark or other dose. Unless noted, calls come from the whole dose curve; as a rule, active = well fitted curve in the direction sought with a large enough effect; inconclusive = small, poorly fitted or top-dose-only effect, or another doubt; inactive = no such curve, though single readings can be large; an effect the other way counts as inactive or inconclusive. Unless noted, % is set by controls: 0 for no effect and ±100 for the full control effect.
SMILES,RORgamma inh,LDHA inh,DT40 TDP1 no CPT,Gal4-VP16 FLuc,TDP1 cell CPT,IL1B secr inh
COc1ccc(-c2noc(CCC(=O)Nc3cc(Cl)c(OC)cc3OC)n2)cc1,14.0%,0.5,18.4µM*,-9.5%,?,-3.6
Cn1c(/C=C/c2c[nH]c3ccccc23)nc2ccccc2c1=O,nt,-15.2,nt,nt,nt,nt
COc1ccc(NC(=O)c2cc(-c3cc(F)ccc3OC)n[nH]2)c(OC)c1,nt,-1.8,?,nt,25.9µM*,nt
Cc1ccc(C)c(N2CCN(Cc3csc(C)c3C)CC2)c1,nt,-2.7,14.6µM*,nt,?,nt
CCOC(=O)C1(C)CCCCCN1C(=O)/C=C/c1ccccc1 (stereo unspecified),nt,-8.9,16.4µM*,nt,16.4µM*,21.3
Cc1cccc(NC(=O)C(C#N)C(=O)CC(C)C)c1 (stereo unspecified),nt,5.3,nt,nt,nt,nt
COC(=O)Cn1c(=O)c2c(nc3n2CC(C)CN3CCc2ccccc2)n(C)c1=O (stereo unspecified),-8.5%,-1.7,?,6.9%,?,28.6
CCN1C(C(=O)c2ccccc2)=C(OC(=O)c2ccc(OC)cc2)c2ccccc2S1(=O)=O,nt,1.6,6.51µM*,nt,4.61µM*,nt
O=C(COC(=O)CNC(=O)c1ccc2ccccc2c1)Nc1ncc(Cl)cc1Cl,nt,2.8,nt,nt,nt,nt
COc1cccc(C2=NOC(C(=O)NCc3cccs3)C2)c1 (stereo unspecified),14.5%,-4.2,14.6µM*,4.2%,20.6µM*,14.6
C=C1C[C@H](OC(=O)C(C)(O)CCl)C2C(=C)C(=O)O[C@@H]2C2C1C[C@H](O)[C@]2(O)CCl (stereo partly specified),?,nt,0.82µM*,?,1.46µM*,nt
Cc1oc(-c2nc(C#N)c(NC(C)C)o2)cc1S(=O)(=O)N1CCOCC1,nt,-1.1,nt,nt,nt,nt
CCOC(=O)c1ccc(NC(=S)N(CCCN2CCCC2)Cc2ccco2)cc1,-11.9%,-7.1,?,-0.7%,?,-67.2*
CCCC(=O)n1ccn(S(=O)(=O)c2ccc(C)cc2)c1=O,nt,-11.8,nt,nt,nt,nt
COCCNC(=O)C1Cc2c(ccc3ccccc23)O1 (stereo unspecified),20.7%,3.7,-7.5%,-4.1%[10 µM],2.0%,19.8
COC(=O)CN(Cc1ccccc1)Cc1ccco1,nt,6.4,nt,nt,nt,nt
COc1cccc(/C=N/Nc2ncnc3c2ncn3Cc2ccccc2)c1O,?,0.5,4.61µM*,?,3.66µM*,-52.1*
CNC(=S)NNC(=O)c1ccccc1Cl,?,-10.9,0.2%,-3.2%,3.4%,1.9
CCOC(=O)C1CCC(CN(Cc2cccc(Br)c2)S(=O)(=O)c2ccc(Cl)cc2)CC1 (stereo unspecified),nt,-0.2,20.6µM*,nt,29.1µM*,nt
CCCc1cc(C(=O)Nc2nccs2)cs1,5.01µM*,-1.9,-6.9%,7.94µM*,?,0.0
CN(C)CCCN(C(=O)c1ccc(S(=O)(=O)N2CCCCCC2)cc1)c1nc2ccc(F)cc2s1,0.0%,-4.6,?,-16.7%,?,-105.4*
CC(C)(C)[C@]1(O)CCN2C[C@H]3c4ccccc4CCc4cccc(c43)[C@@H]2C1,39.8%,-5.8,11.6µM*,?,8.2µM*!,-15.6
CCCCCC/C=N/Nc1nnc(Cc2ccc(OC)c(OC)c2)c(=O)[nH]1,?,3.9,?,?,?,-3.3
Cc1ccccc1NC(=S)NC(C)C(c1cccs1)N1CCOCC1 (stereo unspecified),2.82µM*,-7.0,?,22.4µM*,-3.4%,9.7
O=C(CCl)Nc1ccc(N2CCCCCC2)cc1,?,27.9,8.2µM*,?,5.17µM*,-98.4*
SMILES,RORgamma inh,LDHA inh,DT40 TDP1 no CPT,Gal4-VP16 FLuc,TDP1 cell CPT,IL1B secr inh
C/C=C/Cn1c(SCc2ccc(Cl)cc2)nc2c1c(=O)[nH]c(=O)n2C,22.3%,-9.1,23.1µM*,-3.6%,18.4µM*,17.8
COCCCNC(=O)CCc1ncc(-c2ccccc2F)o1,nt,10.6,nt,nt,nt,nt
Cn1c(=O)c(NC2CCCCC2)c2c3c(cccc31)C(=O)c1ccccc1-2,-11.2%,-0.9,?,2.0%,?,-66.4*
CCN1C(=O)[C@H]2[C@@H](c3ccc(-c4ccc(C(C)=O)cc4)c(OC)c3)N3CCCC[C@@]3(C(=O)OC)[C@H]2C1=O,nt,2.4,16.4µM*,nt,23.1µM*,-13.9
O=C(Nc1nc(-c2ccc(Cl)s2)cs1)c1ccccc1F,nt,8.1,nt,nt,nt,nt
COc1ccc(NC(=O)C2CCN(c3cnccn3)CC2)cc1OC,2.2%,-9.0,-23.0%,-17.0%,15.1%,-3.0
CCCCCCCCCCCC1N=C(N)NC(CCCO)=C1C(=O)OC (stereo unspecified),nt,-3.1,3.66µM*,nt,5.8µM*,?
Cc1ccc(-c2csc(NC(=O)C3CSC4(C)CCC(=O)N34)n2)cc1 (stereo unspecified),nt,-4.0,-22.3%,nt,-7.7%,12.6
O=c1cc(N2CCCCC2)c(-c2ccccc2)nn1Cc1ccccc1,8.7%,0.1,?,-19.1%,?,-99.5*
O=C(Nc1cccc(Cl)c1)Nc1ccc2c(c1)OCO2,33.0%,9.4,16.4µM*,18.3%,?,?
Cc1ccc(C(=O)OC2=C(C(=O)c3ccccc3)N(C)S(=O)(=O)c3ccccc32)cc1,nt,-9.9,?,nt,?,nt
Cc1sc(NC(=O)C2CSC3(C)CCC(=O)N23)nc1-c1ccc(F)cc1 (stereo unspecified),20.0%,-8.1,18.4µM*,0.8%,14.6µM*,0.0
Cc1ccc(OCCN(C)C(=O)c2cc(=O)[nH]c3ccccc23)cc1,nt,5.1,nt,nt,nt,nt
CCOC(=O)c1ccc(N2CCN(CC)CC2)c(NC(=O)COc2ccc(OC)cc2)c1,nt,-14.0,nt,nt,nt,nt
Fc1ccc(N/N=C/c2ccccc2Cl)c(F)c1,nt,17.2,nt,nt,nt,nt
